# Reference: PubChem BioAssay (NCI)
# “And” between values parts separate entries of the source, which are not always exact repeats. Equal values may be shown once. This is part of a sample that, as a whole, favours compounds with a hit. Of some 83,000 tested, about 20% had one in any assay.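 Values shown are percent growth following 48 h exposure of cells in 96-well plates to a single concentration of compound; below 10 was considered active.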 The source made the active and inactive calls.
# System: OVCAR-5 ovarian
# Assay: NCI-60 one-dose screen, 48 h (100 = growth as untreated, 0 = no growth, -100 = all killed)
# Settings: 10 µM
# Method: Growth inhibition of the OVCAR-5 human tumor cell line is measured as a screen for anti-cancer activity. Cells are grown in 96 well plates and exposed to the test compound for 48 hours. Compounds are tested at a single concentration, which is 10^-5 M for most compounds. The reported endpoint is percent growth (GI% or GIPRCNT), where numbers from 0 - 100% represent growth inhibition, and numbers from -100% - 0 represent cell death. For example, a value of 40 represents 60% growth inhibition. A value of 0 means no net growth occurred over the course of the experiment. A value of -40 indicates 40% of cells at the beginning of the experiment died by the end of the experiment. A value of -100 means all cells are dead at the end of the experiment.
# NCI-60 Human Tumor Cell Lines Screen was performed using the standard one-dose NCI protocol, which is described in more detail at https://dtp.cancer.gov/discovery_development/nci-60/default.htm.
# Compounds with GIPRCNT values below 10 were considered active. Activity score was based on GIPRCNT using the following formula: […]
# Score is 0 for GIPRCNT values of 100 or above, 50 for GIPRCNT values of 0, and 100 for GIPRCNT values of -100.
row,SMILES,growth
1,CC#C[C@]1(O)CC[C@H]2[C@@H]3CCC4=CC(=O)CCC4=C3[C@@H](c3ccc4c(c3)OCO4)C[C@@]21C,109% (inactive)

# Same assay, conditions: 10 µM unless noted
row,SMILES,growth
1,N#C/C(=C/c1c(O)ccc2ccccc12)C(N)=O,105% (inactive)
2,ClC/C=C/CSc1ncnc2nc[nH]c12,112% (inactive) and 104% (inactive)
3,O=C(O)CCCCc1ccc([N+](=O)[O-])cc1,116% (inactive) and 89.9% (inactive)
4,C#CCN(C)Cc1ccccc1,116% (inactive)
5,O=C(Nc1ccc(Cl)cc1)c1cc2ccccc2cc1O,78.8% (inactive) and 42.7% (inactive)
6,Cn1c(=O)n(-c2ccc(C(C)(C)C#N)cc2)c2c3cc(-c4cnc5ccccc5c4)ccc3ncc21,10.4% (inactive) and 19.4% (inactive)
7,CCN(CC)CCOc1ccc2c(c1)C(=O)c1cc(OCCN(CC)CC)ccc1-2,108% (inactive)
8,CC(O)(CC(=O)CC(=O)c1ccccc1)c1ccccc1 (stereo not given),102% (inactive) and 103% (inactive)
9,COc1cc(NS(C)(=O)=O)ccc1Nc1c2ccccc2nc2c(C)cccc12,4.75% (active) and 8.59% (active)
10,COc1cc2c(Nc3ccc(Cl)c(Cl)c3F)ncnc2cc1OCC1C[C@@H]2CN(C)C[C@@H]2C1 (stereo not given in full),-89.8% (active) and 37.6% (inactive)
11,C/C(=N\NC(=O)c1ccncc1)c1ccccc1O,48.2% (inactive) and 51% (inactive)
12,CC(C)Oc1ccc2cc(-c3nn(CC4CCNCC4)c4ncnc(N)c34)ccc2c1,80.1% (inactive) and 40.2% (inactive)
13,CC1=C(/C=C/C(C)=C/C=C/C(C)=C/C=N/NC(=S)NC(=S)N/N=C/C=C(C)/C=C/C=C(C)/C=C/C2=C(C)CCCC2(C)C)C(C)(C)CCC1,-48.3% (active) and -77.7% (active)
14,Cc1nn(-c2ccc(Cl)cc2)c2ncnc(N/N=C/c3ccccc3O)c12,47.5% (inactive) and 52.7% (inactive)
15,Oc1ccccc1C=NCC1CCC(CN=Cc2ccccc2O)CC1 (stereo not given),67.6% (inactive)
16,CC12CCC(CC1)C(C)(C)O2,94.3% (inactive)
17,O=[N+]([O-])c1ccc(N/N=C\c2cc(Br)ccc2O)nc1,52% (inactive) and 54.4% (inactive)
18,S=C1SCN(Cc2ccccc2)CN1Cc1ccccc1,93.2% (inactive)
19,CCC(C)C1(C2CCCC2)NC(=O)NC1=O (stereo not given),111% (inactive) and 105% (inactive)

row,SMILES,growth
1,Cc1nn(-c2ccccc2)nc1C(=O)Nc1ccccc1C(=O)NCC1CC1,99.6% (inactive) and 86.8% (inactive)
2,O[C@H](c1cc(C(F)(F)F)nc2c(C(F)(F)F)cccc12)[C@@H]1CCCCN1,79.5% (inactive) and 69.3% (inactive)
3,O=[N+]([O-])c1ccccc1N(S(=O)(=O)c1ccccc1)S(=O)(=O)c1ccccc1,105% (inactive) and 101% (inactive)
4,CC(=O)NC(Cc1ccccc1)C(=O)Oc1ccc2ccccc2c1 (stereo not given),108% (inactive) and 93% (inactive)
5,O=C1c2ccccc2C(=O)N1/N=C/c1ccc2c(c1)OCO2,93.1% (inactive)
6,CCCCCCCCCCCCCCCc1cc(O)ccc1N,92.7% (inactive) and 124% (inactive)
7,NS(=O)(=O)c1cc2c(cc1Cl)NC(C(Cl)Cl)NS2(=O)=O (stereo not given),96.6% (inactive)
8,Clc1ccc(NC(Nc2ccc(Cl)cc2)C(Cl)(Cl)Cl)cc1,79.9% (inactive) and 100% (inactive)
9,c1ccc(NCc2ccc3c(c2)OCO3)cc1,110% (inactive) and 98% (inactive)
10,CN1CCN(CCC=C2c3ccccc3Sc3ccc(S(=O)(=O)N(C)C)cc32)CC1,80.1% (inactive)
11,Nc1cc(-c2cccc(OC(F)(F)F)c2)nc2ccc(N3CCCC3)cc12,31.7% (inactive) and 38.4% (inactive) and 30.1% (inactive)
12,COc1cc(C(=O)c2ccc3c(c2)OCO3)cc(OC)c1OC,62.3% (inactive) and 63.4% (inactive)
13,Cc1ccc(S(=O)(=O)Nc2ccc3cc([N+](=O)[O-])ccc3c2[N+](=O)[O-])cc1,96.9% (inactive) and 106% (inactive)
14,Oc1nc(NCCc2ccccc2)sc1/C=C1\C=Nc2ncccc21,18.1% (inactive) and 37.8% (inactive)
15,Nc1ccccc1SC1CC(=O)N(c2cccc3ccccc23)C1=O (stereo not given),101% (inactive)
16,Cc1ccc(-c2noc(C)n2)cc1,98.9% (inactive)
17,CNc1cc(-c2cccc(OC(F)(F)F)c2)nc2ccc(N3CCCC3)cc12,55.7% (inactive) and 12.4% (inactive) and 50% (inactive)
18,Cc1cc(O)c(C(C)C)cc1N,101% (inactive) and 103% (inactive)
19,COc1cc(/C=N/Nc2nc3c([nH]2)c(=O)n(C)c(=O)n3C)ccc1O,107% (inactive) and 111% (inactive)

# Same assay, conditions: 100 µM
row,SMILES,growth
1,CC#C[C@]1(O)CC[C@H]2[C@@H]3CCC4=CC(=O)CCC4=C3[C@@H](c3ccc4c(c3)OCO4)C[C@@]21C,14.3% (inactive)
